# Compounds with a hit are over-represented: about 19% of the library has one in this group of screens.
# TDP1 cell CPT: DT40-hTDP1 cell growth loss with CPT; chicken DT40 Tdp1-/-;hTDP1 cells + 20 nM CPT, ATP luminescence, 48 h; Potency, µM (highest dose often 46.2 µM), for inactives: top-dose activity change, negative = growth inhibition, usual class: inhibitors; hit rate 12% among 420,000; further: potency means the concentration at half of the fitted maximal effect; nearly all actives have a fitted effect of over 55% in size
#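 Chicken DT40 Tdp1-/- cells stably complemented with human TDP1 were seeded at 400 cells/well in medium containing 20 nM camptothecin, exposed to pin-transferred compounds, and grown at 37 °C for at least 48 hr. Viability was read as ATP luminescence.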
# HT1080 IDH1KD tx: toxicity to HT-1080 IDH1 knockdown cells (counter line) | HT-1080 IDH1 knockdown viability, ATP luminescence, 48 h | Potency, µM (top dose mostly 46.1 µM), for the others: top-dose activity, negative = toxicity, actives largely listed as cytotoxic | hit rate 2% among 360,000 | AID 686971;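 further: potency means the concentration at half of the fitted maximal effect; 0% = DMSO wells and -100% = cell-free medium wells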
#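 In this qHTS, HT-1080 cells depleted of IDH1 are exposed for 48 h at 37 °C to compound titrations. Toxicity is scored from CellTiter-Glo luminescence, with DMSO as full viability and medium alone as none.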
# TDP1 cell noCPT: qHTS for Inhibitors of human tyrosyl-DNA phosphodiesterase 1 (TDP1): qHTS in cells in absence of CPT; DT40 Tdp1-/- hTDP1 cells, no CPT, ATP luminescence, 48 h; Potency, µM (doses to about 46.2 µM), inactives show top-dose activity change, negative = growth inhibition, most hits filed as inhibitors; hit rate 15% among 420,000; further: potency means the concentration at half of the fitted maximal effect; nearly all actives have a fitted effect of over 55% in size
#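 Chicken DT40 Tdp1-/- cells complemented with human TDP1, screened without camptothecin (DMSO vehicle only), 400 cells/well. Compounds pin-transferred, cells incubated at 37 °C for at least 48 hr. Growth read as ATP-dependent luminescence (CellTiter-Glo, 30 min at RT).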
# HT1080NT lethal: kills 2HG-producing HT-1080-NT fibrosarcoma cells. Potency, µM (top dose mostly 46.1 µM), for the others: at the top dose activity, negative = less viability, most hits filed as cytotoxic. AID 686970. HT-1080-NT fibrosarcoma viability, CellTiter-Glo ATP luminescence, 48 h. hit rate 1.6% among 360,000;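 further: NT is the 2HG producing partner of a matched IDH1 knockdown line; potency means the concentration at half of the fitted maximal effect; 0% = DMSO-treated cells and -100% = media-only wells without cells; nearly all actives have a fitted effect of over 55% in size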
#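 Read-out is CellTiter-Glo luminescence after 10 minutes at room temperature, following 48 hours' compound treatment of HT-1080-NT cells (750 cells/well, RPMI, 5% FBS, 37 degrees C).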
# IL-1B inflam inh: blocks inflammasome-driven IL-1 beta release; THP-1 LPS/ATP IL-1B secretion, AlphaLISA, 16 h; hits give low values; AID 743279; activity change, % at 57.5 µM; hit rate 4.7% among 360,000; in the data active means activity change below about -50%; inconclusive means mostly about -30% to -49%
#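 Secreted IL-1B measured by AlphaLISA bead assay after 16 h compound exposure of THP-1 cells; compounds (final up to 57.5 uM) added 1 h before LPS (250 ng/mL) and ATP (1.25 mM) stimulation; lower signal means less secretion.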
# Active calls of the source: *; ? = inconclusive; . = not tested or not shown; [ ] = another dose, or the depositor's remark. Unless noted, the call rests on the fitted dose curve; in most records, active means well fitted curve in the direction sought with a large enough effect; inconclusive means small, poorly fitted or top-dose-only effect, or another doubt; inactive means no such curve, though single readings can be large; an effect the other way counts as inactive or inconclusive. Unless noted, on the % scale 0 is the no-effect control and ±100 the full control effect.
SMILES,TDP1 cell CPT,HT1080 IDH1KD tx,TDP1 cell noCPT,HT1080NT lethal,IL-1B inflam inh
O=S(=O)(c1ccc(Cl)cc1)c1ccc(Cl)cc1,-11.0%,-1.1%,-5.3%,11.3%,-10.4
Cn1cnc([N+](=O)[O-])c1Sc1ccc([N+](=O)[O-])cc1,3.66µM*,20.6µM*,5.17µM*,16.4µM*,-100.7*
CP(=O)(O)C1=CCNCC1,-6.8%,.,-1.1%,.,.
COC1CCC(OC2CC(C3(C)CCC4(CC(O)C(C)C(C(C)/C=C(\C)C(=O)C(C)CC(C)C(=O)O)O4)O3)OC3(OC(C4OC(O)(CO)C(C)CC4C)CC3C)C2C)OC1C (centres undefined),0.146µM*,3.66µM*,0.146µM*,13µM*,-54.2*
CCOC(=O)[C@]12Cc3cc(C)ccc3[C@H]1N(C)C(=O)c1cc(OC)ccc12,20.6µM*,16.4µM*,23.1µM*,?,-116.2*
Cc1csc(NC(=O)C2CCCN(S(=O)(=O)c3ccc4c(c3)oc(=O)n4C)C2)n1 (centres undefined),?,0.1%,?,15.0%,8.9
C[C@]1(O)CCC2C3CC[C@H]4C[C@@H](OC(=O)[C@@H](N)CCCCN)CC[C@]4(C)C3CC[C@@]21C (some centres undefined),?,0.1%,25.9µM*,-2.8%,-7.6
CCC1([N+](=O)[O-])COP(N)(=O)OC1 (centres undefined),?,23.6%,-21.0%,7.1%,-5.2
COC(=O)C1=C(c2ccc(-c3ccccc3)c(F)c2)C[C@@H]2CC[C@H]1N2C(=O)NC(C)C,13µM*,-11.0%,18.4µM*,-17.1%,-14.1
COP(=O)(OC)c1nc(-c2cccc3ccccc23)oc1N1CCOCC1,-15.2%,-12.6%,18.4µM*,-7.2%,-10.9
CC(=O)Nc1cnc(-c2ccccc2O)cn1,?,-11.5%,-21.3%,?,23.7
CC(Cc1ccc2c(c1)OCO2)NO (centres undefined),-2.3%[92.5 µM],.,-18.6%[92.5 µM],.,.
COc1cccc(/C=C/c2nc(S(=O)(=O)c3ccccc3)c(N3CCC(C(N)=O)CC3)o2)c1,?,1.9%,?,1.1%,-14.7
Nc1nc(F)nc2c1ncn2[C@@H]1O[C@H](CO)[C@@H](O)[C@@H]1O,0.206µM*,?,0.164µM*,?,82.5
N#Cc1ccc(C(=O)N2CCN(c3nc4ccc(F)cc4s3)CC2)cc1,2.31µM*,.,2.31µM*,.,.
CCCC(CCC)C(=O)OC[N+](C)(C)CCOC(=O)C(O)(c1ccccc1)C1CCCC1 (centres undefined),?,0.6%,11.6µM*,3.8%,?
C[C@H]1[C@@H]2Cc3ccc(O)cc3[C@@]1(C)CCN2C,-14.4%[166 µM],.,-26.4%[166 µM],.,.
OC1(c2ccccc2)CCNC2CCCCC21 (centres undefined),18.4µM*,2.4%,?,0.6%,-21.1
CCOC(=O)C1(c2ccccc2)CCN(CC(=O)c2ccc(NC(C)=O)cc2)CC1,?,-4.4%,?,-4.5%,10.9
Cc1cc(C)n2nc(C)[n+](C)c2n1,1.9%,11.1%,-4.9%,7.7%,21.9
COc1ccccc1-n1c(/C=C/c2ccccc2)nc2ccccc2c1=O,?,.,25.9µM*,.,.
N#Cc1cc2c(nc1SCC(=O)Nc1ccc(OC(F)(F)F)cc1)C1CCN2CC1,?,.,18.4µM*,.,.
O=C(COc1cccc(Cl)c1)N1CCN(CCc2ccncc2)CC1,-22.7%,.,-0.9%,.,.
C[C@]12CC[C@H](O)C[C@@H]1CC[C@H]1[C@H]3CCC(=O)[C@@]3(C)CC[C@@H]12,?,-1.0%,18.4µM*,-0.8%,-24.7
O=C1NCCOC(=O)[C@@H](Cc2ccc(F)cc2)CC/C=C/C[C@@H]1CC(=O)N(CCO)Cc1ccccc1,20.6µM*,12.0%,23.1µM*,-0.4%,1.7
SMILES,TDP1 cell CPT,HT1080 IDH1KD tx,TDP1 cell noCPT,HT1080NT lethal,IL-1B inflam inh
COc1ccc(OC)c(N2C(=O)NC(=O)/C(=C\c3ccc([N+](=O)[O-])s3)C2=O)c1,16.4µM*,-18.0%,?,-13.2%,?
CN1CC[C@@]23CCCCC2C1Cc1ccc(O)cc13 (some centres undefined),9.4%[9.04 µM],.,-1.6%[9.04 µM],.,.
Cc1cccc(C)c1OCC(=O)Nc1ccc(Cl)cc1C(=O)c1ccccc1,7.7%,.,-10.5%,.,.
CC(C)N1CC=C(c2c[nH]c3ccccc23)CC1,7.31µM*,-19.9%,4.61µM*,-16.1%,4.3
CCN1CCN(c2ccc(NC(C)=O)cc2Cl)CC1,2.8%,-1.2%,24.9%,0.7%,2.9
CC(C)CCNC(=O)Cn1c(=O)oc2cc(S(=O)(=O)N3CCc4ccccc43)ccc21,?,-6.3%,?,-5.8%,-1.3
O=c1[nH]c(O)c(N=Nc2ccc(S(=O)(=O)N3CCOCC3)cc2)c(=O)[nH]1,27.7%,23.6%,-6.4%,9.3%,-11.9
CCC(=O)c1ccc(OCC(=O)N2CCN(CC(=O)Nc3ccccc3C(F)(F)F)CC2)cc1,?,-11.3%,14.6µM*,-18.0%,10.3
CC1=CP(=O)(Oc2ccc([N+](=O)[O-])cc2)CC1 (centres undefined),-22.8%,3.7%,-2.8%,-0.3%,1.0
NCc1cc(=O)[nH]o1,-1.7%,5.9%,-6.0%,24.9%,0.0
Clc1ccc(CCNCc2ccncc2)c(Cl)c1,?,1.2%,-27.1%,-5.1%,?
O=c1c2ccccc2nc(/C=C/c2ccc(O)c(O)c2)n1-c1ccccc1,?,-20.9%,25.9µM*,-18.8%,-16.4
Cn1c(O)c(C(c2ccccn2)c2c(O)n(C)c(=S)[nH]c2=O)c(=O)[nH]c1=S,16.8%,-0.8%,-15.4%,-2.6%,17.0
CNC(=O)O/N=C/C(C)(C)SC,15.1%,.,19.9%,.,.
O=C(CNC(=O)c1cccs1)OCC(=O)c1ccc([N+](=O)[O-])cc1,16.4µM*,13.8%,?,-2.5%,-88.7*
CCOC(=O)C1(CCOc2ccccc2)CCN(Cc2ccc(C)s2)CC1,?,?,7.31µM*,-21.4%,-96.3*

# Screening results as filed in PubChem BioAssay.
